Values joined by “and” are separate entries in the source; they are usually repeats but may differ in a detail not shown here. Equal entries are not always repeated. Results filed as inconclusive are left out. A structure can be active in one record and inactive in another. Active and inactive are the calls of the source. Unless noted, calls follow the shape of the dose curve; as a rule, active = well fitted curve in the direction sought with a large enough effect in the repeat runs; inconclusive = weak or mixed curves; inactive = no such curve, though single readings can be large; an effect the other way counts as inactive or inconclusive.

A short description of assay [1]: qHTS assay for small molecules that induce genotoxicity in human embryonic kidney cells expressing luciferase-tagged ATAD5 (AID 651632). Also: nearly all actives have a fitted effect of over 15% in size. In outline:
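HEK293T cells carrying a luciferase reporter tagged to ATAD5 were exposed to compound or DMSO vehicle for 16 hr at 37C, 5% CO2. Amplite was added, and after 30 min at room temperature luciferase activity was read as a marker of ATAD5 induction.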

Assay [2] can be described thus: qHTS assay for small molecule agonists of the p53 signaling pathway - cell viability (AID 651633; calls by dose curve; also: nearly all actives have a fitted effect of over 30% in size; also: potency is read from the fitted curve at half-maximal effect). The essentials: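 Viability counter-read: CellTiter-Glo luminescence (30 min, room temperature) in the same p53RE-bla plates. These plates had been exposed to compounds for 16 h at 37 C.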
(In general: qHTS replaces the single test concentration by a dilution series.)

A short description of assay [3]: qHTS assay for small molecules that induce genotoxicity in human embryonic kidney cells expressing luciferase-tagged ATAD5 - cell viability (AID 651634; calls by dose curve; also: nearly all actives have a fitted effect of over 25% in size; also: potency is read from the fitted curve at half-maximal effect). The essentials: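 HEK293T cells expressing luciferase-tagged ATAD5 were exposed to compound or DMSO for 15.5 hr at 37C, 5% CO2. Viability was then read as live-cell protease activity by CellTiter-Fluor fluorescence after 30 min at 37C.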

Assay [4] can be described thus: qHTS assay for small molecule disruptors of the mitochondrial membrane potential - cell viability (AID 720634; calls by dose curve; also: nearly all actives have a fitted effect of over 20% in size; also: potency is read from the fitted curve at half-maximal effect). In outline:
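HepG2 cells seeded overnight at 37 C, then exposed to compound or DMSO for 1 hr at 37 C, 5% CO2. m-MPI dye added, then CellTiter-Glo for 30 min at room temperature; viability read as ATP luminescence.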

The nature of assay [5]: qHTS assay for small molecule disruptors of the mitochondrial membrane potential (AID 720635). Also: potency is read from the fitted curve at half-maximal effect. The essentials: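 Mitochondrial membrane potential tracked with Mito-MPS dye, red aggregates (ex 540/em 590 nm) against green monomers (ex 490/em 535 nm). Compound treatment 1 hr at 37C, dye 30 min in HepG2.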
A short description of assay [6]: qHTS assay to test for compound auto fluorescence at 590 nm (red) in HepG2 cells (AID 720674). In outline:
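1 hr compound incubation on HepG2 cells, 37 C, 5% CO2; plate read ex 540 nm / em 590 nm; intensities reported as Rose Bengal sodium equivalents.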

The nature of assay [7]: qHTS assay to test for compound auto fluorescence at 535 nm (green) in HepG2 cells (AID 720675).
Assay [8] is described as follows: qHTS assay to test for compound auto fluorescence at 460 nm (blue) in HEK293 cells (AID 720678). The essentials:
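HEK293 cells (2,000/well, medium with 10% dialyzed FBS) attached 4-5 hr, then exposed to compound overnight at 37C, 5% CO2. Blue fluorescence read at 405/460 nm, with triamterene as reference fluorophore.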

Assay [9] in a line: qHTS assay to test for compound auto fluorescence at 590 nm (red) in HEK293 cells (AID 720679). In outline: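 HEK293 cells (2,000/well, 10% dialyzed FBS) attached 4-5 hr, then dosed with compound or DMSO and incubated overnight at 37C, 5% CO2. Red fluorescence read at 540/590 nm, Rose Bengal sodium as reference fluorophore.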
A short description of assay [10]: qHTS assay to test for compound auto fluorescence at 535 nm (green) in HEK293 cells (AID 720680).
Assay [11] in a line: qHTS assay to test for compound auto fluorescence at 460 nm (blue) in HEK293 cell free culture (AID 720681). The essentials: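 Blue fluorescence (Ex 405/Em 460 nm, triamterene-equivalent) was read immediately after pin transfer of compound or DMSO into medium (DMEM, 10% FBS) without cells.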
Assay [12] in a line: qHTS assay to test for compound auto fluorescence at 535 nm (green) in HEK293 cell free culture (AID 720682). In outline: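 Green-label autofluorescence (485 nm excitation, 535 nm emission) measured on compound added to cell-free culture medium (DMEM, 10% FBS). Output is expressed relative to fluorescein.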
Assay [13] can be described thus: qHTS assay to test for compound auto fluorescence at 590 nm (red) in HEK293 cell free culture (AID 720683). The essentials:
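Red-channel autofluorescence of compounds in culture medium (DMEM, 10% FBS), no cells, measured at 540/590 nm. Rose Bengal sodium is the reference fluorophore for equivalence.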

A short description of assay [14]: qHTS assay to test for compound auto fluorescence at 590 nm (red) in HepG2 cell free culture (AID 720684). The essentials:
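Plate contents were MEM with 10% FBS plus test compound or DMSO, no cells. Fluorescence was recorded with 540 nm excitation and 590 nm emission.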

Assay [15] is described as follows: qHTS assay to test for compound auto fluorescence at 460 nm (blue) in HepG2 cell free culture (AID 720685). The essentials: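 Compound (23 nL) or DMSO pinned into cell-free MEM with 10% FBS; blue fluorescence read at 405/460 nm excitation/emission, expressed as auto-fluorescence equivalency to triamterene.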
Assay [16] can be described thus: qHTS assay to test for compound auto fluorescence at 460 nm (blue) in HepG2 cells (AID 720687). In outline:
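Blue-channel autofluorescence (Ex/Em 405/460 nm, triamterene-equivalent) was measured after 1 hr compound exposure at 37 C, 5% CO2. Cells were HepG2, plated overnight at 37 C in MEM plus 10% FBS.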

In assay [17] the target is Glucocorticoid receptor (Homo sapiens) (UniProt P04150). As to the kind of experiment: qHTS assay to identify small molecule agonists of the glucocorticoid receptor (GR) signaling pathway (AID 720691; active = well fitted activation curve with a large enough effect in the signal ratio in the repeat runs, not every such curve was filed as active; the % refers to the signal ratio). In outline: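 GR-bla HeLa cells (beta-lactamase reporter under glucocorticoid response element) were plated 4 h at 37 C/5% CO2, given compounds in DMSO, and incubated 18 h at 37 C. LiveBLAzer B/G FRET substrate was added for 2 h at room temperature, then fluorescence intensity read.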

For assay [18] the target is unchanged. As to the kind of experiment: qHTS assay to identify small molecule antagonists of the glucocorticoid receptor (GR) signaling pathway (AID 720692; active = well fitted inhibition curve with a large enough effect in the signal ratio in the repeat runs, not every such curve was filed as active; the % refers to the signal ratio). In outline: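 GR-bla HeLa cells (beta-lactamase reporter under glucocorticoid response element) were pre-plated 4 h at 37 C, treated with compounds plus 5 nM dexamethasone (final) for 18 h, then read by LiveBLAzer B/G FRET fluorescence after 2 h.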

A short description of assay [19]: qHTS assay to test for compound auto fluorescence at 535 nm (green) in HepG2 cell free culture (AID 720686).

Glucocorticoid receptor (Homo sapiens), sequence (P04150 whole entry, looked up): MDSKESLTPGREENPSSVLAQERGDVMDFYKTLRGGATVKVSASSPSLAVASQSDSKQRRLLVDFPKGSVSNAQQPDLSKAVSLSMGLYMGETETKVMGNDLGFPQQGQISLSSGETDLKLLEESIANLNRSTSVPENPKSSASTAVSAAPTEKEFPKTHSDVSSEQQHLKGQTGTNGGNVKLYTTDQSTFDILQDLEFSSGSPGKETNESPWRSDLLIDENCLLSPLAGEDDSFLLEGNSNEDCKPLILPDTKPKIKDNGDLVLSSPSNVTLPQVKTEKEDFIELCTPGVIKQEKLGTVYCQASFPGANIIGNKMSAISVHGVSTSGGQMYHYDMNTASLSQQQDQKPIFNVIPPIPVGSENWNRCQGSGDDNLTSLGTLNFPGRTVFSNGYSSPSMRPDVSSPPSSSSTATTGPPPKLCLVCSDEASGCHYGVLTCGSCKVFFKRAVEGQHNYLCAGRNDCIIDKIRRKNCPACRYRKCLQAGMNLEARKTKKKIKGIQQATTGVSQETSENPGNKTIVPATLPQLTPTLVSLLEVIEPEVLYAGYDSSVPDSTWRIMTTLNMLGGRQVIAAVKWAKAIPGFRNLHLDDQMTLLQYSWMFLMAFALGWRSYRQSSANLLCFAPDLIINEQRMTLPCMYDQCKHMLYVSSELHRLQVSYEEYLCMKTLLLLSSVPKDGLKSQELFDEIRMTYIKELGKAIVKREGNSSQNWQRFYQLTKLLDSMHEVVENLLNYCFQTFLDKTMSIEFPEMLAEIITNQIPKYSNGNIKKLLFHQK

Take `ClC(Cl)=C(Cl)C(Cl)=C(Cl)Cl`: the Potency entry in [1], in assay [2], in assay [3], in assay [4], in assay [5] and in [8] was “inactive” in each case. Further, the Potency entry in assay [11], in [15], in assay [16] and in [18] was “inactive” each time. Further, the compound was classed as inactive in assay [6], in [7], in assay [9], in assay [10], in [12] and in assay [13]. Besides, the compound was called inactive in assay [14] and in assay [17].

With `CCCCCCCCCC(CC)c1ccc(S(=O)(=O)O)cc1` (stereo not drawn), the Potency entry in assay [1], in [8], in [11], in [15], in assay [16] and in assay [18] was “inactive” in each case. The Potency result was “inactive and 68.6 µM (active)” in assay [4]; 61.1 µM (active) in assay [5]. Besides, the call in [6], in assay [7], in assay [9], in assay [10], in [12] and in assay [13] was inactive. For the same compound, the compound was called inactive in assay [14], in [19] and in assay [17].

As to `CCOP(=O)(O)OCC` (tested in a mixture with another compound), the Potency entry in [1], in assay [8], in assay [11], in assay [15] and in [16] was “inactive” throughout. Further, the Potency result in [2] is “inactive and 60.6 µM (active)”; in [4], “inactive and 60.6 µM (active)”; in [5], 24.1 µM (active). The result in assay [6], in assay [7], in assay [9], in assay [10], in [12] and in assay [13] was inactive. In addition, the compound was called inactive in [14] and in [19].

In the case of `CCC[CH2][Sn]([Cl])([Cl])[CH2]CCC`, the Potency entry in [1], in assay [8], in assay [11], in [15] and in assay [16] was “inactive” each time. The Potency in assay [2] is 2.2 µM (active) and 969 nM (active); in assay [3], 694 nM (active) and 34.4 nM (active). Besides, the outcome in assay [6], in assay [7], in assay [9], in assay [10], in [12] and in assay [13] was inactive. The outcome in [14] was inactive.

For `CCNCC`, the Potency result in [1], in [2], in [3], in assay [4], in assay [5] and in [8] was “inactive” each time. Also, the Potency result in assay [11], in assay [15], in assay [16] and in assay [18] was “inactive” in each case. The call in assay [6], in assay [7], in assay [9], in assay [10], in assay [12] and in assay [13] was inactive. Moreover, the call in [14], in [19] and in [17] was inactive.

With `O=S(=O)(O)C(F)(F)C(F)(F)C(F)(F)C(F)(F)C(F)(F)C(F)(F)C(F)(F)C(F)(F)F`, the Potency entry in assay [1], in [3], in assay [8], in assay [11], in assay [15] and in assay [16] was “inactive” each time. In addition, the Potency result in assay [2] is “inactive and 48.6 µM (active)”. In addition, the compound was called inactive in assay [6], in assay [7], in assay [9], in [10], in assay [12] and in assay [13]. For the same compound, the call in [14] was inactive.

`CCOP(=S)(OCC)SCn1c(=O)oc2cc(Cl)ccc21`: the Potency result in assay [1], in [2], in assay [3], in assay [8], in [11] and in assay [15] was “inactive” each time. The Potency result in assay [16] and in [18] was “inactive” in each case. Further, the Potency was 54.5 µM (active) in assay [4]; 29.3 µM (active) and 27.3 µM (active) in assay [5]. Moreover, the outcome in assay [6], in assay [7], in assay [9], in [10], in assay [12] and in [13] was inactive. The outcome in [14] and in [17] was inactive.

On to `C=CC(Cl)CCl` (stereo not drawn), for which the Potency entry in assay [1], in assay [2], in assay [3], in [8], in assay [11] and in assay [15] was “inactive” throughout. For the same compound, the Potency result in assay [16] and in [18] was “inactive” in each case. The compound was classed as inactive in assay [6], in assay [7], in [9], in assay [10], in assay [12] and in assay [13]. Further, the compound was called inactive in [14], in [19] and in [17].
